Test results as given in PubChem BioAssay (EPA / NIEHS).
Inconclusive results are not listed. Active and inactive are the calls of the source. The calls were made as follows: active = hit-call score of the fitted dose curve at least 0.9, where 1 is the maximum; inconclusive = response in the unintended direction; inactive = score below 0.9.

What follows are molecules tested against CDK2 (gene 1017) (UniProt P24941) (assay: NVS_ENZ_hCDK2: NovaScreen (NVS) Enzymatic Assay for human Cyclin-Cependent Kinase 2 (CDK2) (AID 2283144)).
How it was run: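 Cell-free recombinant human CDK2 with fluorescent substrate, product separated by electrophoretic mobility shift; 1 hr read. Primary screen at 25 uM in duplicate, actives retested in concentration-response up to 50 uM; loss of signal versus DMSO.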

| Structure (SMILES) | outcome |
| --- | --- |
| CCNc1nc(Cl)nc(NC(C)(C)C#N)n1 | inactive |
| CCOP(=O)(NC(C)C)Oc1ccc(SC)c(C)c1 (stereo unspecified) | inactive |
| CCCCN(CC)c1c([N+](=O)[O-])cc(C(F)(F)F)cc1[N+](=O)[O-] | inactive |

Each molecule was assayed against human Dual Specificity Protein Phosphatase 3 (DUSP3), DUSP3 (gene 1845) (UniProt P51452) (assay: NVS_ENZ_hDUSP3: NovaScreen (NVS) Enzymatic Assay for human Dual Specificity Protein Phosphatase 3 (DUSP3) (AID 2283152);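 also: phosphatase activity of recombinant human DUSP3 on a fluorogenic substrate without cells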).
How it was run: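 Cell-free assay with recombinant human DUSP3 and fluorogenic substrate, read by fluorescence intensity. Primary screen ran duplicate at 25 uM; actives followed up in concentration series; loss of signal versus DMSO scored.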

human Dual Specificity Protein Phosphatase 3 (DUSP3), DUSP3 (gene 1845), sequence (P51452 whole entry, looked up): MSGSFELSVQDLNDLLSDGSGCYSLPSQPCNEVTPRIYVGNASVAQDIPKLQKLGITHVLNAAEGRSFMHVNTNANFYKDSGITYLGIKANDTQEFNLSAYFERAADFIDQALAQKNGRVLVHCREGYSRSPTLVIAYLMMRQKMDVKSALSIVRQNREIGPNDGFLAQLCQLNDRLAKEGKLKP

| Structure (SMILES) | outcome |
| --- | --- |
| C=C(C)[C@H]1Cc2c(ccc3c2O[C@@H]2COc4cc(OC)c(OC)cc4[C@@H]2C3=O)O1 | inactive |
| CCCCOC(=O)[C@@H](C)Oc1ccc(Oc2ccc(C#N)cc2F)cc1 | inactive |
| CCCOCC(=Nc1ccc(Cl)cc1C(F)(F)F)n1ccnc1 | inactive |

Each molecule was assayed against human Elastase, ELANE (gene 1991) (UniProt P08246) (assay: NVS_ENZ_hElastase: NovaScreen (NVS) Enzymatic Assay for human Elastase (AID 2283153)).
How it was run: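 Cell-free elastase from human neutrophils, 1.5 h after dosing, activity read by absorbance. Primary screen in duplicate at 25 uM; hits (e.g., 30% inhibition) rerun in singleton concentration-response up to 50 uM, fitted versus DMSO.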

human Elastase, ELANE (gene 1991), sequence (P08246 whole entry, looked up): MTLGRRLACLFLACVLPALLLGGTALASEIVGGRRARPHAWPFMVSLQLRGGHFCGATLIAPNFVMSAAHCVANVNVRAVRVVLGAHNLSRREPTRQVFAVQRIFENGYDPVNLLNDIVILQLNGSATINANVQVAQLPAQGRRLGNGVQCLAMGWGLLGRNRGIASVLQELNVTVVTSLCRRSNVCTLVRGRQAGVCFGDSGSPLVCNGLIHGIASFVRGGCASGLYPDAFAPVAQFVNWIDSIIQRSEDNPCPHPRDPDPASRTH

| Structure (SMILES) | AC50 | outcome |
| --- | --- | --- |
| CCCSP(=O)(OCC)Oc1ccc(Br)cc1Cl (stereo unspecified) | 25 µM (active) | – |
| CCOP(=S)(OCC)Oc1cc(C)nc(C(C)C)n1 | – | inactive |
| CCOP(=O)(OCC)Oc1cc(C)nc(C(C)C)n1 | – | inactive |

What follows are molecules tested against human Ephrin type-B Receptor 1 (EphB1), EPHB1 (gene 2047) (UniProt P54762) (assay: NVS_ENZ_hEphB1: NovaScreen (NVS) Enzymatic Assay for human Ephrin type-B Receptor 1 (EphB1) (AID 2283154)).
How it was run: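 Cell-free kinase assay with recombinant enzyme, fluorescent substrate and electrophoretic mobility-shift separation of substrate and product; read 1 h after dosing. Single-concentration duplicate screen at 25 uM; loss of signal versus DMSO baseline.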

human Ephrin type-B Receptor 1 (EphB1), EPHB1 (gene 2047), sequence (P54762 whole entry, looked up): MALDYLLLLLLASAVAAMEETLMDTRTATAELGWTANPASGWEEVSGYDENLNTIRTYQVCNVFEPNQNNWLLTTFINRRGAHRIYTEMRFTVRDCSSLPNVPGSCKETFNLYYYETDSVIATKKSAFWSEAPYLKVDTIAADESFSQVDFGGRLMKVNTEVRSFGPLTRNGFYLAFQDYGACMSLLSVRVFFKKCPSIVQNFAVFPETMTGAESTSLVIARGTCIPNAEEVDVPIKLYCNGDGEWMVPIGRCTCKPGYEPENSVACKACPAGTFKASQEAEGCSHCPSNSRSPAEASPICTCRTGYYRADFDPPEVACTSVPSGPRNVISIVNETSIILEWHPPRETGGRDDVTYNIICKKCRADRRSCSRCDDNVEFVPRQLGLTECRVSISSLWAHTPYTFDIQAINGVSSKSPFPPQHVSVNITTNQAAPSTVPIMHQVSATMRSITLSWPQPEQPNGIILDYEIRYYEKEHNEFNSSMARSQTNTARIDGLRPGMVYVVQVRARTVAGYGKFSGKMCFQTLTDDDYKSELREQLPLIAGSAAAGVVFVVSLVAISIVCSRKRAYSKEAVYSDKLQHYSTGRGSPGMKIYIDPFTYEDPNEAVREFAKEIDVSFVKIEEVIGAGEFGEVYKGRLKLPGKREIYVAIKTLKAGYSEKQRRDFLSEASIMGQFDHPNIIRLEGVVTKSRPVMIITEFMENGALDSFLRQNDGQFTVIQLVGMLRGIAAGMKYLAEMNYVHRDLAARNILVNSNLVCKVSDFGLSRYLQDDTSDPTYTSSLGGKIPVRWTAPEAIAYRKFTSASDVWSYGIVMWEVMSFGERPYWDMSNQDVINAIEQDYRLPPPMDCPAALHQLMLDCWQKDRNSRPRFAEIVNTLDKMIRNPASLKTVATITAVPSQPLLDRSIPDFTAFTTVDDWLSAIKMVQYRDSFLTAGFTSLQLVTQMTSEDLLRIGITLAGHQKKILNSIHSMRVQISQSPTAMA

| Structure (SMILES) | outcome |
| --- | --- |
| COP(=O)(OC)C(O)C(Cl)(Cl)Cl (stereo unspecified) | inactive |
| CNC(=O)Oc1cccc2c1OC(C)(C)O2 | inactive |
| CCc1cccc(C)c1N(C(=O)CCl)C(C)COC (stereo unspecified) | inactive |
| CCOP(=S)(OCC)OC(Cl)C(Cl)(Cl)Cl (stereo unspecified) | inactive |
| CCCSP(=O)(OCC)Oc1ccc(Br)cc1Cl (stereo unspecified) | inactive |

Each molecule was assayed against human Esterase Plasma (ES), BCHE (gene 590) (UniProt P06276) (assay: NVS_ENZ_hES: NovaScreen (NVS) Enzymatic Assay for human Esterase Plasma (ES) (AID 2283157)).
How it was run: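 Esterase from human plasma, cell-free, colorimetric absorbance read 0.25 h after dosing. Screened at 25 uM in duplicate, with threshold-passing chemicals run in concentration-response up to 50 uM; loss of signal fitted versus DMSO.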

human Esterase Plasma (ES), BCHE (gene 590), sequence (P06276 whole entry, looked up): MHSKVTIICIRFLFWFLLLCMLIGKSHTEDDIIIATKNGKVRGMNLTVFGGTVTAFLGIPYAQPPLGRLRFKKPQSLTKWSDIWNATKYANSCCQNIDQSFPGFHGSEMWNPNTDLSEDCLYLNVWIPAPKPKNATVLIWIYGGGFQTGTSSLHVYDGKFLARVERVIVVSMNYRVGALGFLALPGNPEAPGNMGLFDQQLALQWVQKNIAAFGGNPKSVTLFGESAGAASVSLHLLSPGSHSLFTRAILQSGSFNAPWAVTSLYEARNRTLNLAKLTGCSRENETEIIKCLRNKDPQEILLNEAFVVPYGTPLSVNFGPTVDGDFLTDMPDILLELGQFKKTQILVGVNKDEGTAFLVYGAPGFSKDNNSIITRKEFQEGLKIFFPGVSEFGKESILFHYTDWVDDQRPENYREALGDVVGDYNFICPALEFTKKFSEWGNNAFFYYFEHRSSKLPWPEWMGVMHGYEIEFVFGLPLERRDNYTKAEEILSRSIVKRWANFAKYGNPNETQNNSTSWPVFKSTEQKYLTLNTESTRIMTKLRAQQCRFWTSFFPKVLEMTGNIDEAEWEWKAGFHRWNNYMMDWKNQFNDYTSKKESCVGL

| Structure (SMILES) | AC50 |
| --- | --- |
| CNC(=O)ON=C(SC)C(=O)N(C)C | 20.2 µM (active) |
| CCOP(=S)(OCC)Oc1ccc([N+](=O)[O-])cc1 | 17.5 µM (active) |
| CCOP(=S)(OCC)OC(Cl)C(Cl)(Cl)Cl (stereo unspecified) | 16.2 µM (active) |
| CCCSP(=O)(OCC)Oc1ccc(Br)cc1Cl (stereo unspecified) | 0.968 µM (active) |
| COP(=O)(OC)OC(Br)C(Cl)(Cl)Br (stereo unspecified) | 3.82 µM (active) |
| CCOP(=S)(Oc1cnc(C(C)(C)C)nc1)OC(C)C (stereo unspecified) | 25 µM (active) |
| COP(=O)(OC)SCn1c(=O)oc2cc(Cl)cnc21 | 18.5 µM (active) |
